Several values for one entry are separate records, joined by “and”; a condition that tells them apart may be missing. Equal entries are not always repeated. Results filed as inconclusive are left out. Activity calls are given as the source filed them. Calls come from the whole dose curve; as a rule, active = well fitted curve in the direction sought with a large enough effect in the repeat runs; inconclusive = weak or mixed curves; inactive = no such curve, though single readings can be large; an effect the other way counts as inactive or inconclusive.
Tests used:
[1] = qHTS RealTime-Glo MT Cell Viability Assay in HEK293 cells - 16 hour (AID 1224872); note: nearly all actives have a fitted effect of over 50% in size; note: potency is the fitted concentration of half-maximal effect
Outline: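 Assay medium contained NanoLuc luciferase plus cell-permeant prosubstrate, added with HEK293 cells at 600 cells/well. After 5 h at 37 C/5% CO2 compounds were added; plates stayed at 37 C for 40 h with serial luminescence reads.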

[2] = qHTS RealTime-Glo MT Cell Viability Assay in HepG2 cells - 8 hour (AID 1224873); note: nearly all actives have a fitted effect of over 55% in size
Outline: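 HepG2 cells (600/well) mixed with RealTime-Glo MT reagent, settled 5 h at 37 C/5% CO2 before compound addition. Nonlytic NanoLuc luminescence from viable-cell prosubstrate reduction read repeatedly during 40 h treatment at 37 C.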

[3] = A CellTox Green Cytotoxicity Assay to monitor cytotoxicity in HEK293 cells - 24 hour (AID 1224875); note: nearly all actives have a fitted effect of over 45% in size; note: potency is the fitted concentration of half-maximal effect
Outline: (§1)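 HEK293 cells, 600/well, were preincubated 5 hours and then exposed to compounds at 37 C for up to 40 hours. A cell-impermeant cyanine dye staining dead-cell DNA was read by fluorescence at 0, 8, 16, 24, 32 and 40 h time points.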

[4] = A CellTox Green Cytotoxicity Assay to monitor cytotoxicity in HepG2 cells - 16 hour (AID 1224876); note: nearly all actives have a fitted effect of over 45% in size; note: potency is the fitted concentration of half-maximal effect
Outline: (§2)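 HepG2 cells, 600/well, preincubated 5 h with CellTox Green dye, then exposed to Tox21 compounds in DMSO at 37 C for up to 40 h. Dead-cell DNA fluorescence read at the indicated time point.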

[5] = qHTS RealTime-Glo MT Cell Viability Assay in HepG2 cells - 32 hour (AID 1224877); note: nearly all actives have a fitted effect of over 55% in size; note: potency is the fitted concentration of half-maximal effect
Outline: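 qHTS, HepG2, 600 cells/well, RealTime-Glo (NanoLuc + prosubstrate) added with cells; 5 h preincubation; DMSO compound addition; 37 C; luminescence at 0/8/16/24/32/40 h.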

[6] = A CellTox Green Cytotoxicity Assay to monitor cytotoxicity in HepG2 cells - 24 hour (AID 1224878); note: nearly all actives have a fitted effect of over 45% in size; note: potency is the fitted concentration of half-maximal effect
Outline: as §2

[7] = A CellTox Green Cytotoxicity Assay to monitor cytotoxicity in HepG2 cells - 40 hour (AID 1224879); note: nearly all actives have a fitted effect of over 40% in size; note: potency is the fitted concentration of half-maximal effect
Outline: as §2

[8] = qHTS RealTime-Glo MT Cell Viability Assay in HEK293 cells - 0 hour (AID 1224880); note: top concentration of the series differs between compounds; nearly all actives have a fitted effect of over 45% in size
Outline: (§3)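 600 cells/well were plated with the nonlytic NanoLuc/prosubstrate reagent, pre-incubated 5 h, then given 23 nL of compound in DMSO. Incubation at 37 C for 40 h, with luminescence from viable-cell-reduced substrate read repeatedly from 0 h.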

[9] = A CellTox Green Cytotoxicity Assay to monitor cytotoxicity in HEK293 cells - 32 hour (AID 1224881); note: nearly all actives have a fitted effect of over 40% in size; note: potency is the fitted concentration of half-maximal effect
Outline: as §1

[10] = qHTS RealTime-Glo MT Cell Viability Assay in HEK293 cells - 40 hour (AID 1224874); details: RealTime-Glo luminescence; max response: active compounds read low; note: nearly all actives have a fitted effect of over 50% in size; note: potency is the fitted concentration of half-maximal effect
Outline: as §3
% is set by controls: 0 for no effect and ±100 for the full control effect.

COC(=O)c1ccc(I)cc1S(=O)(=O)NC(=O)Nc1nc(C)nc(OC)n1
inactive: Potency [1] | Potency [2] | Potency [3] | Potency [4] | Potency [5] | Potency [6] | Potency [7] | Potency [8] | Potency [9]

C=C(C)C(=O)OCCO
inactive: Potency [1] | Potency [2] | Potency [3] | Potency [4] | Potency [5] | Potency [6] | Potency [7] | Potency [8]

OCCNCc1ccccc1
inactive: Potency [1] | Potency [2] | Potency [3] | Potency [4] | Potency [5] | Potency [7] | Potency [8] | Potency [9]

Cc1c(N)cccc1[N+](=O)[O-]
inactive: Potency [1] | Potency [2] | Potency [3] | Potency [4] | Potency [5] | Potency [6] | Potency [7] | Potency [8]

CC(=O)c1ccc2c(c1)N(CCCN(C)C)c1ccccc1S2
inactive: Potency [1] | Potency [2] | Potency [3] | Potency [4] | Potency [5] | Potency [6] | Potency [8] | Potency [9]

NCCCN1CCOCC1
inactive: Potency [1] | Potency [2] | Potency [3] | Potency [4] | Potency [5] | Potency [6] | Potency [7] | Potency [8] | Potency [9]

O=C1CCCCCCCCCCCC(=O)OCCO1
inactive: Potency [1] | Potency [2] | max response [10] -16% | Potency [4] | Potency [5] | Potency [8]

O=[N+]([O-])c1ccc2[nH]ncc2c1
inactive: Potency [1] | Potency [2] | Potency [3] | Potency [4] | Potency [5] | Potency [6] | Potency [7] | Potency [8] | Potency [9]

C[C@@H](c1ncncc1F)C(O)(Cn1cncn1)c1ccc(F)cc1F (stereo not given in full)
inactive: Potency [1] | Potency [2] | Potency [3] | Potency [4] | Potency [5] | Potency [6] | Potency [7] | Potency [8] | Potency [9]

CN(C)CCN(Cc1ccsc1)c1ccccn1
inactive: Potency [1] | Potency [2] | Potency [3] | Potency [4] | Potency [5] | Potency [6] | Potency [7] | Potency [8] | Potency [9]

CCCCCCCCCCCc1ccccc1
inactive: Potency [1] | Potency [2] | Potency [3] | Potency [4] | Potency [5] | Potency [6] | Potency [7] | Potency [8] | Potency [9]

COc1ccnc(CS(=O)c2nc3ccc(OC(F)F)cc3[nH]2)c1OC (stereo not given)
inactive: Potency [1] | Potency [2] | Potency [3] | Potency [4] | Potency [5] | Potency [6] | Potency [7] | Potency [8] | Potency [9]

COc1cc(Cl)c(OC)cc1N
inactive: Potency [1] | Potency [2] | Potency [3] | Potency [4] | Potency [5] | Potency [6] | Potency [7] | Potency [8] | Potency [9]

c1ccc(-c2ccccn2)nc1
inactive: Potency [1] | Potency [2] | Potency [3] | Potency [4] | Potency [5] | Potency [7] | Potency [8]

O=C(O)c1ccc(-n2nc(-c3ccccc3O)nc2-c2ccccc2O)cc1
inactive: Potency [1] | Potency [2] | Potency [3] | Potency [4] | Potency [5] | Potency [6] | Potency [7] | Potency [8] | Potency [9]

C[N+]1(C)CCC(OC(=O)C(O)(c2ccccc2)C2CCCC2)C1 (stereo not given)
inactive: Potency [1] | Potency [2] | Potency [4] | Potency [5] | Potency [6] | Potency [7] | Potency [8]
active: Potency [3] 23.9 µM

O=C(O)c1nc(Cl)c(Cl)c(Cl)c1Cl
inactive: Potency [1] | Potency [2] | Potency [3] | Potency [4] | Potency [5] | Potency [6] | Potency [7] | Potency [9]

C/C=C/C=C/CO
inactive: Potency [1] | Potency [2] | Potency [3] | Potency [4] | Potency [5] | Potency [6] | Potency [7] | Potency [8] | Potency [9]

CC1OC(=O)C(C)OC1=O (stereo not given)
inactive: Potency [1] | Potency [2] | Potency [3] | Potency [4] | Potency [5] | Potency [6] | Potency [7] | Potency [8] | Potency [9]

C[N+](C)(C)CCOC(=O)CCC(=O)OCC[N+](C)(C)C
inactive: Potency [1] | Potency [2] | Potency [3] | Potency [4] | Potency [5] | Potency [7] | Potency [8] | Potency [9]

CCCCCCCCCc1ccc(OCCOCCO)cc1
active: Potency [1] 1.45 µM | Potency [10] 1.03 µM | Potency [3] 14.5 µM | Potency [4] 20.5 µM | Potency [6] 18.3 µM | Potency [7] 20.5 µM

O=S(c1cc(Cl)cc(Cl)c1O)c1cc(Cl)cc(Cl)c1O
inactive: Potency [1] | max response [10] -7.88% | Potency [3] | Potency [4] | Potency [5] | Potency [7] | Potency [8] | Potency [9]

CCCCOC(=O)CCCCCCCC(=O)OCCCC
inactive: Potency [1] | max response [10] 2.76% | Potency [3] | Potency [4] | Potency [5] | Potency [7] | Potency [8] | Potency [9]

CN(C)CCOC(c1ccccc1)c1ccc(Br)cc1 (stereo not given)
inactive: Potency [1] | Potency [2] | Potency [3] | Potency [5] | Potency [9]
active: Potency [7] 23.9 µM

Cc1cccc(C)c1OCC(=O)N[C@@H](Cc1ccccc1)[C@@H](O)C[C@H](Cc1ccccc1)NC(=O)[C@H](C(C)C)N1CCCNC1=O
active: Potency [1] 23.9 µM
inactive: Potency [2] | Potency [4] | Potency [5] | Potency [6] | Potency [7] | Potency [8]

CCC(C)O (stereo not given)
inactive: Potency [1] | max response [10] 7.73% | Potency [3] | Potency [4] | Potency [5] | Potency [6] | Potency [7] | Potency [9]

Cc1ccc(C(C)OC(=O)C2(C)CCC(C(=O)O)C2(C)C)cc1 (stereo not given)
inactive: Potency [1] | max response [10] 8.96% | Potency [3] | Potency [4] | Potency [5] | Potency [6] | Potency [7] | Potency [8] | Potency [9]

CC(=O)NO
inactive: Potency [1] | max response [10] 2.23% | Potency [3] | Potency [4] | Potency [5] | Potency [6] | Potency [7] | Potency [8]

C=CC(=O)OCCOc1ccccc1
inactive: Potency [1] | max response [10] 2.45% | Potency [3] | Potency [4] | Potency [5] | Potency [6] | Potency [7] | Potency [9]

CCCCCCCCCCCCCCCCCCOS(=O)(=O)O
inactive: Potency [1] | Potency [2] | Potency [5] | Potency [8]

C[N+]1(CC2COC(c3ccccc3)(C3CCCCC3)O2)CCCCC1 (stereo not given)
inactive: Potency [1] | Potency [2] | Potency [4] | Potency [6] | Potency [7] | Potency [8] | Potency [9]

O=C(c1ccc(F)cc1)C1CCN(CCn2c(=S)[nH]c3ccccc3c2=O)CC1
active: Potency [1] 3.38 µM | Potency [10] 5.35 µM
inactive: Potency [3] | Potency [4] | Potency [5] | Potency [6] | Potency [9]

CN1CCN(C(c2ccccc2)c2ccccc2)CC1
inactive: Potency [1] | max response [10] -1.32% | Potency [3] | Potency [4] | Potency [5] | Potency [6] | Potency [7] | Potency [8] | Potency [9]

C#CCN(C)CCCOc1ccc(Cl)cc1Cl
active: Potency [7] 6.01 µM
inactive: Potency [1] | max response [10] -21.6% | Potency [3] | Potency [4] | Potency [5] | Potency [6] | Potency [9]

Nc1cccc([N+](=O)[O-])c1
inactive: Potency [1] | max response [10] 1.66% | Potency [3] | Potency [4] | Potency [5] | Potency [6] | Potency [7] | Potency [8] | Potency [9]

CC(=O)OC[C@H]1O[C@@H](n2ncc(=O)[nH]c2=O)[C@H](OC(C)=O)[C@@H]1OC(C)=O
inactive: Potency [1] | Potency [2] | Potency [4] | Potency [5] | Potency [6] | Potency [7] | Potency [8] | Potency [9]

CCCCCCCC#N
inactive: Potency [1] | max response [10] -4.16% | Potency [3] | Potency [4] | Potency [5] | Potency [6] | Potency [7] | Potency [8] | Potency [9]

CN1C[C@H]2c3ccccc3Oc3ccc(Cl)cc3[C@@H]2C1
inactive: Potency [1] | Potency [2] | Potency [3] | Potency [5] | Potency [9]
active: Potency [7] 26.8 µM

CCCCCCCCCCO[C@@H]1O[C@H](CO)[C@@H](O)[C@H](O)[C@H]1O
inactive: Potency [1] | Potency [2] | Potency [4] | Potency [5] | Potency [6] | Potency [7]

C=C1[C@H]2CC[C@@H]3[C@H]2C(C)(C)CCC[C@]13C
inactive: Potency [1] | max response [10] -2.59% | Potency [3] | Potency [4] | Potency [5] | Potency [6] | Potency [7] | Potency [8] | Potency [9]

O=C(OCCc1ccccc1)c1ccccc1
inactive: Potency [1] | Potency [2] | Potency [4] | Potency [5] | Potency [6] | Potency [7] | Potency [8] | Potency [9]

CCCCCCCCCCCC(=O)OC[C@@H](O)[C@H]1OC[C@H](OCCO)[C@H]1OCCO
inactive: Potency [1] | max response [10] -0.559% | Potency [3] | Potency [4] | Potency [5] | Potency [6] | Potency [7] | Potency [8] | Potency [9]

C=CC(=O)OCCOCCOCCOCCOC(=O)C=C
inactive: Potency [3] | Potency [4] | Potency [6] | Potency [8]
active: Potency [1] 43.2 µM | Potency [10] 31.1 µM and 19.3 µM | Potency [5] 48.5 µM | Potency [7] 24.7 µM and 13.7 µM | Potency [9] 54.4 µM

CC(C)Nc1ccc(NC(C)C)c2c1C(=O)c1ccccc1C2=O
inactive: Potency [1] | max response [10] -6.09% | Potency [4] | Potency [5] | Potency [8]
active: Potency [3] 25.5 µM | Potency [7] 8.07 µM | Potency [9] 25.5 µM

Nc1ccc([N+](=O)[O-])c(C(F)(F)F)c1
inactive: Potency [1] | max response [10] -6.2% | Potency [3] | Potency [4] | Potency [5] | Potency [7] | Potency [8] | Potency [9]

NS(=O)(=O)c1ccc(N2CCCCS2(=O)=O)cc1
inactive: Potency [1] | max response [10] -0.0797% | Potency [3] | Potency [4] | Potency [5] | Potency [7]

C#Cc1cccc(Nc2ncnc3cc(OCCOC)c(OCCOC)cc23)c1
inactive: Potency [1] | max response [10] -23.8% | Potency [3] | Potency [4] | Potency [5] | Potency [6] | Potency [7] | Potency [8] | Potency [9]

Source: PubChem BioAssay (Tox21)
